This note sets out measurements from PubChem BioAssay (NCI).

The structures appear in SMILES notation. The panel holds about 83,000 compounds, 20% with a hit somewhere; the sample as a whole holds those more often.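 Assay: single dose, 48 h. Readout: percent growth (0 = no net growth; negative = cell death). Active: <10.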 Active and inactive are the calls of the source.

For this test, the system named is SNB-75 CNS. The experiment in a line: NCI-60 one-dose screen, 48 h (100 = growth as untreated, 0 = no growth, -100 = all killed). As to conditions: 10 µM. The procedure:
Growth inhibition of the SNB-75 human tumor cell line is measured as a screen for anti-cancer activity. Cells are grown in 96 well plates and exposed to the test compound for 48 hours. Compounds are tested at a single concentration, which is 10^-5 M for most compounds. The reported endpoint is percent growth (GI% or GIPRCNT), where numbers from 0 - 100% represent growth inhibition, and numbers from -100% - 0 represent cell death. For example, a value of 40 represents 60% growth inhibition. A value of 0 means no net growth occurred over the course of the experiment. A value of -40 indicates 40% of cells at the beginning of the experiment died by the end of the experiment. A value of -100 means all cells are dead at the end of the experiment.
NCI-60 Human Tumor Cell Lines Screen was performed using the standard one-dose NCI protocol, which is described in more detail at https://dtp.cancer.gov/discovery_development/nci-60/default.htm.
Compounds with GIPRCNT values below 10 were considered active. Activity score was based on GIPRCNT using the following formula: […]
Score is 0 for GIPRCNT values of 100 or above, 50 for GIPRCNT values of 0, and 100 for GIPRCNT values of -100.
With `COc1ccc(NC2=NC(C)(CO)CS2)cc1` (stereo not given), the growth was 83.5% (inactive). The same measure for `CC(C)C[C@H](NC(=O)[C@H](Cc1cccc2ccccc12)NS(=O)(=O)c1cccc2cccnc12)B(O)O`: -51.9% (active); for `COc1ccc(-c2nn(-c3cccc(NC(=O)Nc4cc(C(F)(F)F)cc(C(F)(F)F)c4)c3)cc2-c2ccncc2)cc1Cl`: 6.77% (active). Under `CSC1=NCCCC1` stands 99.9% (inactive); under `CCc1ccc2c(c1)N(CCO)C1=C(C(=O)OC1)C2c1ccccc1` (stereo not given), 88% (inactive); under `O=C(Nc1cccc(Cl)c1)Nc1nccs1`, 91.6% (inactive). The same measure for `COc1cc([C@@H]2c3cc4c(cc3C(Br)[C@H]3COC(=O)[C@H]23)OCO4)cc(OC)c1OC` (stereo not given in full): 9.76% (active). With `COc1ccc(-c2cc(/C=C3\C(=O)Nc4ccc(OC)cc43)[nH]n2)cc1`, the growth was -18.7% (active). Under `CCN1CCCC1CNC(=O)c1ncc(-c2ccc(C(F)(F)F)cc2)c(NC2CCCCCC2)n1` (stereo not given) stands 74.3% (inactive); under `COc1ccccc1/C=C/C(=O)c1ccccc1`, 87.8% (inactive). Under `C[N+](C)(C)c1ncnc2nc[nH]c12` stands 70% (inactive). Under `COc1cc(/C(=C2/O[C@@H]([C@H]3COC(C)(C)O3)[C@H]3OC(C)(C)O[C@@H]23)c2ccc3ccccc3c2)cc(OC)c1OC` stands 41.1% (inactive); under `C(CCCC1=NCCO1)CCCC1=NCCO1`, 77.5% (inactive). In the case of `COc1cc2c(cc1OCCCCCCN1CCN(CC(=O)Nc3ccc(Cl)cc3C(=O)c3ccccc3Cl)CC1)N=CC1CCCN1C2=O` (stereo not given), the growth was -84.5% (active).

Turning to `C/C(N)=C(\C#N)C(=O)c1ccccc1`, the growth was 93.1% (inactive). The same measure for `CO/N=C(/C(=O)NC1C(=O)N2C(C(=O)O)=C(COC(N)=O)CSC12)c1ccco1` (stereo not given): 91.6% (inactive); for `Clc1ccc(Nc2ccnc(NCCNc3ccnc4cc(Cl)ccc34)n2)cc1`: 4.36% (active); for `CCN(CCCCCCN1CC(=O)N(CCCCCCN(CC)Cc2ccccc2OC)CC1=O)Cc1ccccc1OC`: 76.6% (inactive). The same measure for `COc1ccc(-c2cc(/C=C/C(=O)c3cc(OC)c(OC)c(OC)c3)[nH]n2)cc1OC`: 17.8% (inactive). The same measure for `N#CCCN1C/C(=C/c2ccc(Cl)cc2)C(=O)/C(=C/c2ccc(Cl)cc2)C1`: 11.6% (inactive); for `CC(C)=CCc1ccc(O)c(=O)cc1C(C)C`: 12.7% (inactive). With `Fc1ccc2nc(-c3nc(-c4ccccc4)n4ccccc34)[nH]c2c1`, the growth is -44.1% (active).

For the compound `COc1ccc2c(c1OC)O/C(=C\c1ncc([N+](=O)[O-])n1C)C2=O`, the growth was 76.6% (inactive). The same measure for `Clc1ccccc1N=Cc1ccc2c(c1)OCO2`: 95% (inactive). As for `Cc1nc2c(c(=O)[nH]1)OCN(Cc1ccccc1)C2`, the growth was 89.6% (inactive). The same measure for `CN(C)C=Nc1cc(Cl)ccc1Cl`: 89.8% (inactive); for `COc1cccc(C2C3=C(COC3=O)N(CCO)c3cc(OC)ccc32)c1` (stereo not given): 27.2% (inactive); for `CCOC(=O)C(NC(=O)C(Cl)Cl)C(O)c1ccccc1` (stereo not given): 91.3% (inactive). On to `O=S(=O)(NCCCNc1nccc(-c2c(-c3ccc(F)cc3)nc3sccn23)n1)c1ccc(F)cc1`, for which the growth was 40.7% (inactive). Under `N#Cc1ncc(Br)c(NC2CCCCCC2)n1` stands 83.8% (inactive); under `CCn1cc(C(=O)O)c(=O)c2cnc(N3CCCC3)nc21`, 88.1% (inactive); under `Cc1ccc(N=Nc2c(N)nc(N)[nH]c2=O)cc1C`, 104% (inactive). With `O=C(O)C(SC(C(=O)O)c1ccccc1)c1ccccc1` (stereo not given), the growth was 85.6% (inactive). As to `COc1cc(NC(=O)CCSc2nc3ccc(C)cc3c(=O)n2Cc2ccccc2)cc(OC)c1OC`, the growth was -13.9% (active). In the case of `C#Cc1ccc(-n2c(/C=C/c3ccc4ccccc4c3)nc3ncccc3c2=O)cc1`, the growth is 47.3% (inactive). The same measure for `COc1cc(-c2cc(C(=O)N3CCN(C(=O)c4ccccc4NCc4ccco4)CC3)nc3cc(-c4ccccc4)nn23)cc(OC)c1OC`: 8.05% (active).

For the compound `Clc1ccc2c(NCCCNc3nccc(Nc4ccc(Br)cc4)n3)ccnc2c1`, the growth is -93.9% (active). Consider `O=C1/C(=C\c2ccc(F)cc2)CN(C(=O)c2ccccc2F)C/C1=C\c1ccc(F)cc1`, for which the growth was 52.9% (inactive). Under `COc1ccc2c(c1)N(CCO)C1=C(C(=O)OC1)C2c1ccccc1` (stereo not given) stands 14.6% (inactive); under `C#Cc1ccc(-n2c(/C=C/c3ccc(Cl)c(F)c3)nc3ncccc3c2=O)cc1`, -64.7% (active).
